From the supplement of paper PMC3724861
This excerpt belongs to a sample that is enriched for hits. How many sequences the whole screen found active is unknown.

test system: T1, Caupolican (Caup) homeodomain DNA-binding domain; test: PBM E-score (8-mer, recovered from the published 9-mer minima) (E-score (dimensionless, -0.5 to 0.5)); Drosophila protein; higher = stronger relative binding preference, active = 0.31 or more
T1 sequence: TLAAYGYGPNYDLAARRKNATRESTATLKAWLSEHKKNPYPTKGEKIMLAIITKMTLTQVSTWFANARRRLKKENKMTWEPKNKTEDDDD
Summary of the method: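 An enrichment score, with higher meaning stronger, expresses relative binding preference for each short DNA word. The protein used was Caup's homeodomain DNA-binding domain (residues 214-303), produced by in vitro transcription and translation and tested at 100 nM on custom-designed protein binding microarrays. The 8-mer values were recovered from published 9-mer scores, each equal to the lower of its two constituent 8-mer scores.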

PBM E-score, active:
AGACAACA 0.349, ACACAATA 0.31, ATACATGA 0.4, GCATGTCA 0.44, ATGTTCAA 0.327, ACGACAAC 0.339, TGTATACA ≥ 0.356, ACTACACG ≥ 0.357, CCGTGTTC ≥ 0.382, TACAAGTA ≥ 0.407, ACACATGT 0.372, AAACATAA 0.321, ATGTCAAC 0.324, CTTGTTAA 0.327, ATCAACAT 0.371, ACAACAAT 0.347, ACAACAAG 0.362, GATTACAA 0.314, CATGTTAA 0.446, ATATGTAC 0.387, GTTGTACA 0.388, AACTAACA ≥ 0.339, AATACATG 0.424, TGTACCAA 0.312, CATGTAGG 0.356, GTACAAGA 0.418, GTTGTTGA 0.321, AACGTGTA 0.371, ACAAGTAG 0.351, ACATGTTG 0.453, ACAAACAA 0.317, GTGTGTCA ≥ 0.312, AACACATG 0.313, ACATGAAC 0.372, AACATGTC 0.424, AATATACA 0.322, TAATGTAA 0.315, CGACATGA 0.395, CTTGTAAA 0.365, GACGTGTA 0.344, TAGTAACA ≥ 0.316, AACAACCA ≥ 0.324, ATGTATTG 0.344, ATGTTTTC 0.33, ACTACATA 0.35, ACCGTGTC 0.312, AACAAGTT 0.33, AAGAACAC 0.312, GAGGTACA 0.326

PBM E-score, inactive:
CTACATCC 0.189, ACACACGT 0.254, AACTATCT 0.0956, AGCGTAGC -0.111, ATTATACA 0.254, GCCATGGC -0.246, AAAACTCC -0.138, ATTCAGTG 0.034, CTACATAC 0.286, CATAGTGA 0.155, TATTCTCA 0.0911, ATATGTGA 0.25, AACAAGCG 0.237, AACGAGGA 0.0777, ATAGCTTC -0.0833, GGCCGCGA -0.26, GTGTACGA 0.226, AAGATGGT 0.109, TCAGTGAA -0.0554, ATGTCGAG 0.274, CACTGATG 0.107, AAGAGACA 0.124, ATACACCG 0.184, ATCTACAT 0.29, CACAAACA 0.24, AAACTACT 0.236, CAACTCTA -0.0633, CGGAGTAG -0.0319, AATCTTAG -0.0734, ATGTGTGG 0.0766, ACACATGC 0.236, CGCTAGAC -0.0864, AGAACAGG 0.139, GCTGTATA 0.194, TAACTAAA 0.109, CACATATG 0.15, CTTCCGCA -0.0665, AACACACT 0.256, AAGCTGTG 0.00524, TAATTAAA 0.191, GCCACCAA -0.183, GCTTACAA 0.22, ACTTGTGC 0.0346, GCAAGCAA -0.0127, GAGCCTCA -0.214, GAACACTA 0.103, ACCATGTG 0.145, ACAAACCG 0.0217, CTGGCCAG -0.181, CATTAACA 0.234, ATGGGTCG -0.0702, CGTTGTAG 0.154, ATACAACC 0.258, AGAACCCT -0.163, AAAGTTGG 0.0235, ATCATGGG -0.0312, AAGACATA 0.229, CTCTAGGC -0.16, CGAGCTCA -0.105, CAAACTGC -0.0256, CTAGGAGC -0.193, CGTACATC 0.263, GACATAAA 0.288, CTCTGAAG -0.17, CCGTGTGA 0.0813, CAGGGATC -0.124, ATAATGCC 0.0429, GCACATGA 0.182, ATCAGTCC -0.143, CTGATTAA 0.162, CTCGTGAA 0.027, CCGACGCG -0.167, CATTCCAC -0.0122, GATGTTAC 0.295, CTTACAAA 0.181, AATGATAA 0.141, ATCCAGAC -0.00977, ACATTACT 0.227, GGATGTGA 0.081, CCTACATC 0.144, TCTGTCAA 0.157, CGCATGCC -0.0847, CCATGTGC -0.0035, GTCGCCAA -0.0201, CACCTTGC 0.00581, GTCTACAA 0.185, ACATAAGG 0.2, GATGTCCA 0.195, GTATCACA 0.198, ACTGACCC -0.14, ACAATGGC 0.0838, CTAGTAAA 0.211, AATACACT 0.192, AACACGGA 0.31, ATGTATAG 0.276, ACAACTCT 0.147, GGAGCCGA -0.213, ATCATAAT 0.167, AGTGCGGG -0.187, AACCCGCA -0.135, CAAGCCCC -0.174, GCGTGTCC 0.223, AGACAACC 0.201, AATCGGTG 0.0507, GCCCGTAC -0.0447, AAGATCGA 0.0302, ATGTATTC 0.222, CCGCTTTA -0.0283, CCCACCTA -0.1, CGGAGTGC -0.159, TAGTGTCA 0.182, GTGTATAA 0.202, CCGCTACC -0.0854, CTAGGACA 0.241, ATGGTACG 0.0989, CTAGAATC 0.0169, ACAAGTTC 0.233, ACTTGTAG 0.297, ACCCAAGC -0.122, GACACGGA 0.286, CACACGTA 0.142, ACAGTACT 0.18, AGCGAGGG -0.182, GGCGAGTA -0.0986, CCCTGCGG -0.29, CGGTTGTA 0.209, TAGATGGA 0.0256, AAATGGTA 0.174, ATATGCTG 0.0997, AGTGTAGA 0.162, CATGACGC 0.032, AATTACCA 0.184, AGCCCGAG -0.187, GTAGTATA 0.219, ACTCGCAC -0.119, ATGCGGGA -0.0659, CGCGATCC -0.0878, CTATTCCA 0.057, CGATCAAA -0.00998, CGTTGTCA 0.251, CATACATC 0.251, AACCTTAA -0.0003, CGGGACTC -0.204, GAGTACAA 0.262, CACTACAA 0.266, GCCACCAC -0.199, CTATGTCA 0.307, GCCACCTA -0.192, CTGTACTA 0.156, ATGAGCTC -0.0796, ACTATTTG 0.153, CGGTGTGA 0.0901, ATCGCTTG -0.0165, ACAGCAAT 0.163, ATTGCGAC 0.0529, GAACAGTA 0.173, CTCGTGTC 0.26, GCAAGTGC -0.0754, GGACATGA 0.304, AACACGTC 0.299, CGGTTACA 0.183, GCATGAGA -0.0059, GTGTGTTA 0.275, AGATTTTA 0.0905, AAAAAAGA -0.0444, AAGGCGAC 0.00668, ACCGTGCA 0.00395, CATAGAGA 0.113, GAGCAGAC -0.0808, GAGCAACA 0.0811, CAGCTCAA -0.125, CCTGTATC 0.125, AAACTTGG -0.0323, AGGTACAC 0.297, CAAACATC 0.23, CCCTGAGG -0.185, TCACATGA 0.182, ATGCGAAA 0.0128, AGCAACGA 0.0654, TATACACA 0.289, CACGTGAA 0.00852, TCTTGGCA -0.0494
